Source: PubChem (National Center for Advancing Translational Sciences (NCATS))
SMN2 splice enh – SMN2 splice variant enhancement | HEK293 SMN2-luciferase splicing reporter, luminescence, 30-36 h | Potency, µM (series often up to 46.1 µM), inactives show top-dose activity change, positive = activation, actives largely listed as activators | actives 2.8% (n = 210,000); also: % of control where 0% means no effect; nearly all actives have a fitted effect of over 55% in size
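HEK293 cells carry an SMN2 minigene-luciferase reporter in which exon 7 inclusion puts luciferase in frame. Cells were seeded at 2000 cells/well, attached for 10-12 hours, then exposed to compounds for 30-36 hours at 37C before ONE-Glo luminescence.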
Rab9 promoter act – activates the Rab9 promoter; Huh7 Rab9 promoter-luciferase reporter, luminescence, 24 h; Potency, µM (highest dose often 9.22 µM), for the others: at the top dose activation, negative = inhibition, most hits filed as activators; actives 2.8% (n = 320,000); also: % of control where 0% means no effect; nearly all actives have a fitted effect of over 60% in size
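Luminescence read-out: Huh7 cells stably expressing Rab9-luciferase, treated 24 h with compound at 37 °C, then lysed with luciferase reagent for 10 min at ambient before reading.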
ELG1 genotoxic – genotoxicity induction in ELG1-luciferase HEK293T cells; HEK293T ELG1-luciferase reporter, luminescence, 16 h; Potency, µM (top dose mostly 46 µM), without a hit: at the top dose activity change, positive = activation, hits mostly activators; actives 1.3% (n = 330,000); also: % of control where 0% means no effect; nearly all actives have a fitted effect of over 60% in size
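Reporter readout depends on ELG1 protein level, which increases with genetic stress. After 16 hr compound exposure at 37 °C, luciferase activity was quantified using ONE-Glo.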
FLuc counter – counter-screen for miR-21 project: firefly luciferase inhibitors or activators; actives 6.9% (n = 360,000); purified FLuc, Km substrates, luminescence inhibition; AID 588342; Potency, µM (top dose mostly 57.5 µM), without a hit: top-dose activity change, negative = inhibition, usual class: inhibitors; P08659;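 also: plate controls were vehicle for no effect and reference inhibitor for full effect; nearly all actives have a fitted effect of over 55% in size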
Target sequence (P08659 whole entry, looked up): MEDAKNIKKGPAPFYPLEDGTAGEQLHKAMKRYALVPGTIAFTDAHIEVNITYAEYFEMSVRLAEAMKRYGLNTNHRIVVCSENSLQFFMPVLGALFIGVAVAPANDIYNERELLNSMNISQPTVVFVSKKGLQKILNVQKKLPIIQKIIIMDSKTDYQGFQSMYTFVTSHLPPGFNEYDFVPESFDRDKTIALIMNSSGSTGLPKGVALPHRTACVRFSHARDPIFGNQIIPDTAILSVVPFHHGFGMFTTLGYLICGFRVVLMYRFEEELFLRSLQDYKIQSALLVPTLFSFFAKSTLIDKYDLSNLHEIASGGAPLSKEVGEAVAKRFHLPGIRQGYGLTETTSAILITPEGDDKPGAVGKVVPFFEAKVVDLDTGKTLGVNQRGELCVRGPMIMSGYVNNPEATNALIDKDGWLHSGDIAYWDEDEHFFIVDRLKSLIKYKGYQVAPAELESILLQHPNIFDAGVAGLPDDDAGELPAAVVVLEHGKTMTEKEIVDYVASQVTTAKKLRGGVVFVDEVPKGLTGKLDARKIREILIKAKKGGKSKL
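Purified P. pyralis luciferase, 10 nM final, with Km-level 10 uM D-luciferin and 10 uM ATP in 50 mM Tris acetate pH 7.5, 10 mM Mg acetate, 0.01% Tween-20, 0.05% BSA; 6-point qHTS titration about 60 µM downward; luminescence read.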
NPC1 prom act – NPC1 promoter activation; Potency, µM (top dose mostly 9.22 µM), without a hit: top-dose activation, actives largely listed as activators; Huh7 NPC1 promoter luciferase reporter, 24 h; actives 2.4% (n = 320,000); AID 485313; also: % of control where 0% means no effect; nearly all actives have a fitted effect of over 60% in size
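Cells: Huh7 expressing luciferase under the NPC1 promoter, 1500/well. Seeded 2 h, compound added, incubated 24 h at 37 °C. Luciferase reagent, 10 min ambient, then luminescence.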
p53 reactivator – mutant p53 re-activation in reporter cells | actives 0.063% (n = 320,000) | H1299 p53-A138V BP100-luciferase reporter, luminescence, 24 h | AID 504706 | Potency, µM (doses to about 92.2 µM), for the others: top-dose activity change, positive = activation, actives largely listed as activators; also: % of control where 0% means no effect; nearly all actives have a fitted effect of over 45% in size
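p53-null H1299 cells stably carrying temperature-sensitive p53-A138V and a BP100-luciferase reporter were pinned with compounds (4-point, 1:5 series) and held 24 hrs at 37 deg C. Luminescence was read 10 min after detection reagent.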
* hit, by the source's call; ? = inconclusive; . = no result shown; [ ] = another dose, or the depositor's remark. An excerpt weighted towards active compounds, which were near 7.4% of everything screened. Calls follow the shape of the dose curve; as a rule, active = well fitted curve in the direction sought with a large enough effect; inconclusive = small, poorly fitted or top-dose-only effect, or another doubt; inactive = no such curve, though single readings can be large; an effect the other way counts as inactive or inconclusive. Potency is read from the fitted curve at half-maximal effect.

SMILES | SMN2 splice enh | Rab9 promoter act | ELG1 genotoxic | FLuc counter | NPC1 prom act | p53 reactivator
O=C(C[n+]1cn(C(F)F)c2ccccc21)c1ccc(OC(F)F)cc1 | ? | ? | 16µM* | ? | ? | -3%
COC(=O)C1=C(C(=O)OC)[C@@H]2N(C)c3ccccc3[C@@]23C[C@@H](C(=O)OC)N(S(=O)(=O)c2ccc([N+](=O)[O-])cc2)C3=N1 | 3%[9.22 µM] | . | . | . | . | .
NC(=O)C1CCN(C(=O)c2cc3c(s2)CCCCC3)CC1 | . | 3.5µM* | 18% | ? | ? | ?
COc1ccccc1NC(=O)c1ccc2nsnc2c1 | . | 4µM* | ? | 15µM* | ? | ?
CCn1nnc(NC(=O)c2cccnc2)n1 | 14% | 0% | 1% | 5% | 1% | -7%
Cc1cc(C)cc(NC(=O)c2cc(S(=O)(=O)N3CCCCCC3)cn2C)c1 | . | . | . | 0% | . | .
O=C(Nc1ccc2oc(-c3ccc4ccccc4c3)nc2c1)c1cc(Cl)ccc1Cl | -6% | . | . | 1% | . | .
CC(C)(CN)SCc1ccccc1 | -1%[9.22 µM] | . | . | . | . | .
Cc1ccc(C(=O)O)c(C(=O)Nc2nc3ccccc3s2)c1 | . | 20% | 6% | 15µM* | 19% | 14%
Cc1cccc(N=C2NN=C(c3ccccc3F)CS2)c1C | 26% | ? | 18% | 19µM* | ? | -1%
O=C(N=Nc1c(O)[nH]c2ccc([N+](=O)[O-])cc12)c1ccccc1Cl | . | 8% | 0% | -16% | 14% | 7%
Cc1cccc(-n2nc3c(c2NC(=O)c2ccc4c(c2)OCO4)CS(=O)(=O)C3)c1C | . | -4% | -3% | 2% | -2% | -4%
O=C(Nc1ccc(F)cc1F)c1ccc2c(=O)n3c(nc2c1)CCC3 | . | 1.1µM* | ? | 11µM* | 1.1µM* | ?
COc1ccc2nc(NC(=O)CSC3=NCCS3)sc2c1 | -7% | ? | -1% | 17µM* | ? | ?
CC(C)c1nnc(NC(=O)c2cccc(NC(=O)C(F)(F)F)c2)s1 | 14µM* | 1.3µM* | ? | 21µM* | 3.5µM* | 6%
CCOC(=O)C1CCCCN1C(=O)c1oc2c(Cl)cc(C)cc2c1C (stereo not given) | . | 4% | -1% | 12µM* | 2% | 2%
CCOc1ccc(NC(=O)/C(C#N)=C/c2cn(CC(=O)O)c3ccccc23)cc1 | . | -2% | 1% | 19µM* | 0% | 4%
Cc1ccccc1OCC(=O)O/N=C(\N)Cc1cccs1 | -24% | 1% | -2% | 12µM* | 13% | 6%
CN(C)c1ccc(/C=N/NC(=O)c2ccco2)cc1 | 8.9µM* | 0.56µM* | 4.1µM* | 2.7µM* | 0.79µM* | ?
Cc1ccc(NC(=O)c2ccc(CSc3nccc(C)n3)cc2)cc1 | . | 9% | -5% | ? | 19% | 9%
Cc1ccccc1OCc1ccc(-c2nc(C#N)c(N3CCN(c4ccccc4)CC3)o2)o1 | . | . | . | -6% | . | .
Cc1cc(C(c2nnnn2Cc2ccccc2)N2CCOCC2)c(C)n1-c1ccc2c(c1)OCO2 (stereo not given) | -7% | 7% | -3% | 3% | -5% | 32µM*
COc1ccc(C(=O)NC2CCCc3c2cnn3-c2cccc(C)c2C)o1 (stereo not given) | . | -21% | 3% | -2% | -8% | 2%
CC(C)(C)c1ccc(C(=O)Nc2ccc(S(=O)(=O)Nc3cnc4ccccc4n3)cc2)cc1 | . | 0%[1.84 µM] | 3% | 13µM* | 1% | 4%
Cc1nnc(SCc2ccc(C(=O)Nc3cc(Cl)ccc3C)cc2)s1 | -29% | -6% | 0% | 15µM* | -1% | -2%
SMILES | SMN2 splice enh | Rab9 promoter act | ELG1 genotoxic | FLuc counter | NPC1 prom act | p53 reactivator
O=C(COC(=O)c1ccc(O)cc1O)NC(=O)NCc1ccccc1 | . | 1% | 1% | 2% | -2% | -7%
C=CCn1c(-c2cccs2)nc2ccccc21 | 7% | 11% | 13% | ? | 6% | 3%
O=C1OC(Nc2nccs2)c2ccccc21 (stereo not given) | 17% | -3% | 0% | 2% | ? | -2%
CC1(C)CC(=O)C2=C(C1)N(CCN1CCOCC1)C1=C(C(=O)CC(C)(C)C1)C2c1ccc(Cl)c([N+](=O)[O-])c1 | -6% | -2% | -1% | -2% | -5% | 1%
CCc1ccc(S(=O)(=O)c2cn(Cc3ccccc3F)c3cc(OC)c(OC)cc3c2=O)cc1 | 27% | . | . | -2% | . | .
O=C(CSc1cn[nH]n1)Nc1ccccc1C(F)(F)F | . | 1% | 10% | 1% | 0% | -3%
Cc1sc2ncnc(N=Nc3c(O)[nH]c4ccccc34)c2c1C | -13% | ? | 3% | 0.85µM* | 16% | 7%
Cc1cccc2sc(NNC(=O)c3ccc4c(c3)OCCO4)nc12 | 0% | 6% | -2% | ? | 5% | 12%
Cc1occc1C(=O)Nc1ccc(S(N)(=O)=O)cc1 | 8% | 7% | 2% | ? | 0% | 8%
O=C(OCC(=O)c1ccc[nH]1)c1ccc2ccccc2n1 | 6% | -5% | 5% | ? | -1% | 2%
CN1CCCC2(CCN(C(=O)c3cccn3C)CC2)C1 | -10% | . | . | . | . | .
CCc1ccc(-n2nc(C)c3c(C)cc(=O)n(CC(=O)N(CC)Cc4ccccc4)c32)cc1 | . | . | . | -3% | . | .
CCCCOc1ccccc1NC(=O)Cn1c(-c2cncs2)nc2ccccc21 | 0% | . | . | -18% | . | .
COc1ccc(-n2c(C)cc(/C=C3/SC(=S)N(C)C3=O)c2C)cc1 | -19% | ? | 10µM* | 3.4µM* | ? | 27%
Cc1ccc2[nH]c3c(N4CCOCC4)ncnc3c2c1 | -42% | 3% | 6% | 17µM* | 1% | -7%
O=C(/C=C/NCC(=O)c1ccccc1)c1ccc(Br)cc1 | 11% | 13% | 4% | -17% | 9% | ?
O=C(Nc1cccc(-c2nc3cccnc3s2)c1)c1ccco1 | -1% | 8% | 1% | 11µM* | 16% | 9%
Cc1ccc2nc(-c3ccc(NC(=O)CN4C(=O)NC(C)(c5ccc(OC(F)F)cc5)C4=O)cc3)sc2c1 (stereo not given) | . | 1.4µM* | 21µM* | 5.4µM* | 2.5µM* | .
Cc1ccc2nc(SCC(=O)c3c(C)[nH]c4ccccc34)[nH]c2c1 | -12% | 2% | -1% | ? | -1% | -10%
COc1ccc(Cn2c(SCc3ccc(C(=O)NC4CCCC4)cc3)nc3cccnc32)cc1 | . | . | . | -3% | . | .
CCOC(=O)N1CCN(C(=O)c2ccc3nc(N4CCCCC4)sc3c2)CC1 | 14% | 14% | -1% | -15% | 21% | -1%
Clc1cccc(/C=N/N2CCN(Cc3ccccc3)CC2)c1 | . | ? | ? | 17µM* | ? | -12%
O=C(CSc1ncccn1)NC(=O)Nc1ccc2c(c1)OCCO2 | 8% | 16% | 10% | 24µM* | 2% | 8%
CC(C)CN(CC(C)C)S(=O)(=O)c1ccc(C(=O)Nc2sc3c(c2C(N)=O)CC(C)(C)NC3(C)C)cc1 | . | . | . | 0% | . | .
N=c1ccn2c(n1)O[C@H]1[C@@H](OP(=O)(O)O)[C@H](CO)O[C@H]12 | -11%[9.22 µM] | . | . | . | . | .
CC(C)S(=O)(=O)c1csc(C(=O)Nc2ccc(F)cc2)c1N | . | 0.56µM* | 2.9µM* | 6µM* | 0.56µM* | 14%
